{"source": "PubChem BioAssay AID779", "about": "(Sanford-Burnham Center for Chemical Genomics, 2007)", "note": "Values without a mark were called inactive. No rule for the calls is given here."}
{"assay": "PLAP enzyme activity inhibition – biochemical, colorimetric, counter-screen, dose response (AID 779)", "conditions": "colorimetric OD read-out", "units": {"IC50": "µM"}}
{"smiles": "CCN(CCCNC(=O)CN(C)S(=O)(=O)c1cccc2nsnc12)c1cccc(C)c1", "IC50": "> 50"}
{"smiles": "CC1CCCN(c2nc3ccccc3nc2C(C#N)C(=O)OC2CCCCC2)C1", "note": "(stereo not given)", "IC50": "> 50"}
{"smiles": "O=C(O)c1ccccc1C(=O)NNc1ccc(F)cc1", "IC50": "> 50"}
{"smiles": "C=CCn1c(=O)/c(=C/c2cc(OC)c(OC)c(OC)c2)s/c1=C(/C#N)c1nc2ccccc2n1C", "IC50": "> 50"}
{"smiles": "O=C(O)c1ccc(CN(c2ccccn2)S(=O)(=O)c2ccccc2)cc1", "IC50": "> 50"}
{"smiles": "CCCn1nc(-c2ccccc2)c2nc3ccccc3nc21", "IC50": "> 50"}
{"smiles": "Oc1c(N=Nc2ccccn2)ccc2ccccc12", "IC50": "> 50"}
{"smiles": "CCn1nc(-c2ccccc2)c2nc3ccccc3nc21", "IC50": "> 50"}
{"smiles": "CCOc1ccc(/C=C/C2=Cc3c(sc(NC(=O)CSc4n[nH]c(N)n4)c3C#N)C(C)(C)C2)cc1", "IC50": "> 50"}
{"smiles": "CC(=O)Nc1ccc(NC2=Nc3ccccc3N3C2=Nc2c(c(C)nn2-c2ccccc2)C3c2ccccc2)cc1", "note": "(stereo not given)", "IC50": "> 50"}
{"smiles": "O=[N+]([O-])c1ccc(N(c2ccccc2)c2ccccc2)cc1", "IC50": "> 50"}
{"smiles": "FC(F)(F)c1nnc2c(Sc3ccccn3)nc3ccccc3n12", "IC50": "> 50"}
{"smiles": "CCC(C)COC(=O)C(C#N)c1nc2ccccc2nc1N1CCCCC1", "note": "(stereo not given)", "IC50": "> 50"}
{"smiles": "N#Cc1sc2nc(-c3cccs3)cc(-c3ccccc3)c2c1N", "IC50": "> 50"}
{"smiles": "CCCN1C(=O)/C(=C/C=C2\\N(CC)c3ccccc3C2(C)C)SC1=S", "IC50": "> 50"}
